Unmarked numbers belong to inactive results. Activity calls are given as the source filed them. Rule as the data show it, unless noted: active = inhibition above about 30%; inactive = the rest.
Tests used:
[1] = target: Nuclear receptor coactivator 3 (Homo sapiens) (UniProt Q9Y6Q9); experiment: SRC3 coactivator transcriptional activity inhibitors, confirmation, cell-based, luminescence, quadruplicate (AID 588792;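 active = mean inhibition over 43.08%, the solvent-only control mean plus 3 SD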;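 also: 0% = DMSO treated cells and 100% = gossypol at 36 µM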); settings: HEK293 GAL4-SRC3 luciferase reporter, at 3.6 µM, hits give high values
Nuclear receptor coactivator 3 (Homo sapiens), sequence (Q9Y6Q9 whole entry, looked up, the tested form may be a part): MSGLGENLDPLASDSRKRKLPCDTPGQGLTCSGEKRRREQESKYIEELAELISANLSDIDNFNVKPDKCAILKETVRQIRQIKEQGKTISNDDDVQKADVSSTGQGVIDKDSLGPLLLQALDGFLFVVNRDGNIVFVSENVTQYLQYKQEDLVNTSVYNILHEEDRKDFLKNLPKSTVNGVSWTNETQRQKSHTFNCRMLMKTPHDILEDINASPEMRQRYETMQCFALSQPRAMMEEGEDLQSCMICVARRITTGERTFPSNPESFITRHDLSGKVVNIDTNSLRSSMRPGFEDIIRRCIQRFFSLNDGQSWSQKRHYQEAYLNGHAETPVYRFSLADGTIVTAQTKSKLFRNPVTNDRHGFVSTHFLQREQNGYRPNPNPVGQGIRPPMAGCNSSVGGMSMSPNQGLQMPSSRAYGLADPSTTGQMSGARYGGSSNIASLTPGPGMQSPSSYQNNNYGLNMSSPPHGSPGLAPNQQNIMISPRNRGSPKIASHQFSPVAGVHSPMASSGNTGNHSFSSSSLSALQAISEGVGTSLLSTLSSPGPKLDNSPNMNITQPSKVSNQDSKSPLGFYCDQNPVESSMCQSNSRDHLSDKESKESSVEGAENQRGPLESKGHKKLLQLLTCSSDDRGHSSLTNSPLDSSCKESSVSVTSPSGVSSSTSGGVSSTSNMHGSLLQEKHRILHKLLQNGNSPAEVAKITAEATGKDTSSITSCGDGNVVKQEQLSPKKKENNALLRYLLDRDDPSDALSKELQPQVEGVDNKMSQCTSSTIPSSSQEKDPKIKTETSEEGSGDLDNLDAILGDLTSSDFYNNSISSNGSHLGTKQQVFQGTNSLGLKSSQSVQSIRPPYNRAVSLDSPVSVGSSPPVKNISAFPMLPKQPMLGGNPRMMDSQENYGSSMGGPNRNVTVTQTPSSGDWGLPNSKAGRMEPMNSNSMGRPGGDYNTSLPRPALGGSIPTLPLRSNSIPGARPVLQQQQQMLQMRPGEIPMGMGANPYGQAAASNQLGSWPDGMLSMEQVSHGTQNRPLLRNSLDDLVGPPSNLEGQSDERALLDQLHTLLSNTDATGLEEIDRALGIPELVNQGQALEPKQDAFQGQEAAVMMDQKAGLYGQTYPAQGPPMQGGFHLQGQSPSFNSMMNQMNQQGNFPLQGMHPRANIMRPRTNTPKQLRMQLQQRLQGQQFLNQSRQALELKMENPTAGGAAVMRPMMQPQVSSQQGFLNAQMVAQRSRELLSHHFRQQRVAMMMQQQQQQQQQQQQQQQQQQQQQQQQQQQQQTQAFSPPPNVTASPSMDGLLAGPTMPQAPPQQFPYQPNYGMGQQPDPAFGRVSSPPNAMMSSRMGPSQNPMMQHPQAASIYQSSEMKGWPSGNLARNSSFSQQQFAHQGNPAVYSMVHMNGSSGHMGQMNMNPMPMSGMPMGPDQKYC

[2] = tested on: transactivating tegument protein VP16 (Human herpesvirus 1), Gal4-VP16 luciferase reporter; experiment: VP16 transactivation inhibitors, counter-screen for SRC3 inhibitor project, cell-based, luminescence, high throughput (AID 588794); settings: mammalian cells, VP16-driven luciferase reporter luminescence; at 3.6 µM; hits give high values
[3] = target: Nuclear receptor coactivator 1 (Homo sapiens) (UniProt Q15788); experiment: SRC1 coactivator transcriptional activity inhibitors, confirmation, cell-based, luminescence, quadruplicate (AID 588820;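 active = mean inhibition above 46.68%, the untreated control wells mean plus 3 SD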;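 also: 0% = DMSO wells and 100% = gossypol 36 µM treated wells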); settings: HEK293 GAL4-SRC1 luciferase reporter, at 3.6 µM, hits give high values
Nuclear receptor coactivator 1 (Homo sapiens), sequence (Q15788 whole entry, looked up, the tested form may be a part): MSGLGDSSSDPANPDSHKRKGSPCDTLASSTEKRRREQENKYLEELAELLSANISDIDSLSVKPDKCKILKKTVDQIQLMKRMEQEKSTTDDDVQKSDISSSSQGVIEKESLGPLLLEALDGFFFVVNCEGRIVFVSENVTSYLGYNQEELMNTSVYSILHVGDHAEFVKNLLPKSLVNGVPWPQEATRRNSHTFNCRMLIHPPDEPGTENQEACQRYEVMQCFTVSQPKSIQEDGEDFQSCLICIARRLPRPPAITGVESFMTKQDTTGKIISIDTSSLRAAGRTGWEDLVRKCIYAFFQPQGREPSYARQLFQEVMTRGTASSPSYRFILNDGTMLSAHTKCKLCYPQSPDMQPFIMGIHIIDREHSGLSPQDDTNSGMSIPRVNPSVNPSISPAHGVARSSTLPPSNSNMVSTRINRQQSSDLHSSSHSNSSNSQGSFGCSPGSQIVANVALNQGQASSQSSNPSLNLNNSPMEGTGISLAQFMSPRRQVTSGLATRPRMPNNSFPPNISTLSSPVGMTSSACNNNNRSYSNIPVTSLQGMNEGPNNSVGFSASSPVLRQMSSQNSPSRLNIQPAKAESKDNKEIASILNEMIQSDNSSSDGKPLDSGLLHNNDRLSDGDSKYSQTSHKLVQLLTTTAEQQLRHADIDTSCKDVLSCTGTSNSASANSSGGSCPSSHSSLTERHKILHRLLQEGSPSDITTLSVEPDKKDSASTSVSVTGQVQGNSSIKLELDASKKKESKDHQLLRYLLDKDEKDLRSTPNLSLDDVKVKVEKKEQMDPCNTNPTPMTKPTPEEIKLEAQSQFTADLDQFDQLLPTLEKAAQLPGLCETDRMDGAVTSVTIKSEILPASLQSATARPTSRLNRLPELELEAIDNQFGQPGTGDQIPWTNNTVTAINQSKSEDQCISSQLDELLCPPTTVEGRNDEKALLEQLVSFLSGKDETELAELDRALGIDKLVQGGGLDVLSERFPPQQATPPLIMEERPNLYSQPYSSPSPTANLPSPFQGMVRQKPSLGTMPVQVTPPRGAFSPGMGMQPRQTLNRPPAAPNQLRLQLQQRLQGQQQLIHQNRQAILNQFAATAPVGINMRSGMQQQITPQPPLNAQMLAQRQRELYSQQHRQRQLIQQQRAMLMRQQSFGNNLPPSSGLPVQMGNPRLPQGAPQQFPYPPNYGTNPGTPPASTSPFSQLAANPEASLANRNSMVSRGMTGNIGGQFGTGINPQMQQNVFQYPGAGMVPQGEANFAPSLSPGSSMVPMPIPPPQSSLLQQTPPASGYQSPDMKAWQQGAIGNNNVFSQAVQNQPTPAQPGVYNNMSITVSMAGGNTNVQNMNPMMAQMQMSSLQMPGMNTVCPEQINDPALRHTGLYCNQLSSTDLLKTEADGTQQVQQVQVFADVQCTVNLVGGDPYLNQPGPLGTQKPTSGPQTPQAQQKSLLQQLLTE

[4] = VP16 transactivation inhibitors, counter-screen for SRC1 inhibitor project, cell-based, luminescence, high throughput (AID 588824; in the data active = inhibition above about 25%); settings: cell-based VP16 transactivation luciferase luminescence; at 3.6 µM; hits give high values
[5] = target: Nuclear receptor subfamily 5 group A member 2 (Homo sapiens) (UniProt O00482); experiment: LRH-1 (NR5A2) inverse agonists, retest, confirmation, cell-based, luminescence (AID 651613; in the data active = inhibition above about 42%;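 also: HEK293T cells co-transfected with LRH-1 and StAR promoter luciferase reporter; 0% = vehicle wells and 100% = parental cells lacking receptor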); settings: cell-based LRH-1 luciferase reporter, inverse agonism; at 3.6 µM; hits give high values
Nuclear receptor subfamily 5 group A member 2 (Homo sapiens), sequence (O00482 whole entry, looked up): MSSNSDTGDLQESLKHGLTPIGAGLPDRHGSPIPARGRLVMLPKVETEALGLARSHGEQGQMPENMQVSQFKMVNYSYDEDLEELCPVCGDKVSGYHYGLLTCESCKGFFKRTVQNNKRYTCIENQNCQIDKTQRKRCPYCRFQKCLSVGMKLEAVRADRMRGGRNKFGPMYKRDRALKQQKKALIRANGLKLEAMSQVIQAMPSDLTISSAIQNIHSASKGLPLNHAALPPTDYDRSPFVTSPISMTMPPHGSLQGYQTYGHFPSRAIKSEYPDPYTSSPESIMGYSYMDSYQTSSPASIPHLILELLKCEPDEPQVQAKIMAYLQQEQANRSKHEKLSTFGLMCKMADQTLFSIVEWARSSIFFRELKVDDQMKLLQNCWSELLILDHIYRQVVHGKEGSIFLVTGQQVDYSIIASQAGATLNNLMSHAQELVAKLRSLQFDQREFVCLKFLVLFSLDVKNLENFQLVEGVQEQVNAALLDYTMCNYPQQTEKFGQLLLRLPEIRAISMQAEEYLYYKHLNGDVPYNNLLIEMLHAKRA

[6] = target: Steroidogenic factor 1 (Homo sapiens) (UniProt Q13285); experiment: SF1 (NR5A1) inverse agonists, counter-screen for LRH-1 inverse agonist project, cell-based, luminescence, high throughput (AID 651614; in the data active = inhibition above about 44%;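 also: cells cotransfected with StAR promoter reporter and SF1 expression vector; 0% = vehicle on cells with receptor and 100% = vehicle on cells lacking receptor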); settings: cell-based SF1 luciferase reporter, at 3.6 µM, hits give high values
[7] = tested on: transactivating tegument protein VP16 (Human herpesvirus 1); experiment: VP16 transactivation reporter inhibitors, counter-screen for SRC2 inhibitor project, cell-based, luminescence, single concentration (AID 652007; in the data active = inhibition above about 36%); settings: cell-based VP16 transactivation luciferase reporter, at 8.9 µM, hits give high values
[8] = target: Nuclear receptor coactivator 2 (Homo sapiens) (UniProt Q15596); experiment: SRC2 coactivator transcriptional activity inhibitors, confirmation, cell-based, luminescence, HEK293, triplicate (AID 652008;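 active = mean inhibition above 46.5%, the solvent-only control mean plus 3 SD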;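 also: 0% = DMSO-treated cells and 100% = Gossypol at 36 µM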); settings: HEK293 GAL4-SRC2 luciferase reporter, at 8.9 µM, hits give high values
Nuclear receptor coactivator 2 (Homo sapiens), sequence (Q15596 whole entry, looked up, the tested form may be a part): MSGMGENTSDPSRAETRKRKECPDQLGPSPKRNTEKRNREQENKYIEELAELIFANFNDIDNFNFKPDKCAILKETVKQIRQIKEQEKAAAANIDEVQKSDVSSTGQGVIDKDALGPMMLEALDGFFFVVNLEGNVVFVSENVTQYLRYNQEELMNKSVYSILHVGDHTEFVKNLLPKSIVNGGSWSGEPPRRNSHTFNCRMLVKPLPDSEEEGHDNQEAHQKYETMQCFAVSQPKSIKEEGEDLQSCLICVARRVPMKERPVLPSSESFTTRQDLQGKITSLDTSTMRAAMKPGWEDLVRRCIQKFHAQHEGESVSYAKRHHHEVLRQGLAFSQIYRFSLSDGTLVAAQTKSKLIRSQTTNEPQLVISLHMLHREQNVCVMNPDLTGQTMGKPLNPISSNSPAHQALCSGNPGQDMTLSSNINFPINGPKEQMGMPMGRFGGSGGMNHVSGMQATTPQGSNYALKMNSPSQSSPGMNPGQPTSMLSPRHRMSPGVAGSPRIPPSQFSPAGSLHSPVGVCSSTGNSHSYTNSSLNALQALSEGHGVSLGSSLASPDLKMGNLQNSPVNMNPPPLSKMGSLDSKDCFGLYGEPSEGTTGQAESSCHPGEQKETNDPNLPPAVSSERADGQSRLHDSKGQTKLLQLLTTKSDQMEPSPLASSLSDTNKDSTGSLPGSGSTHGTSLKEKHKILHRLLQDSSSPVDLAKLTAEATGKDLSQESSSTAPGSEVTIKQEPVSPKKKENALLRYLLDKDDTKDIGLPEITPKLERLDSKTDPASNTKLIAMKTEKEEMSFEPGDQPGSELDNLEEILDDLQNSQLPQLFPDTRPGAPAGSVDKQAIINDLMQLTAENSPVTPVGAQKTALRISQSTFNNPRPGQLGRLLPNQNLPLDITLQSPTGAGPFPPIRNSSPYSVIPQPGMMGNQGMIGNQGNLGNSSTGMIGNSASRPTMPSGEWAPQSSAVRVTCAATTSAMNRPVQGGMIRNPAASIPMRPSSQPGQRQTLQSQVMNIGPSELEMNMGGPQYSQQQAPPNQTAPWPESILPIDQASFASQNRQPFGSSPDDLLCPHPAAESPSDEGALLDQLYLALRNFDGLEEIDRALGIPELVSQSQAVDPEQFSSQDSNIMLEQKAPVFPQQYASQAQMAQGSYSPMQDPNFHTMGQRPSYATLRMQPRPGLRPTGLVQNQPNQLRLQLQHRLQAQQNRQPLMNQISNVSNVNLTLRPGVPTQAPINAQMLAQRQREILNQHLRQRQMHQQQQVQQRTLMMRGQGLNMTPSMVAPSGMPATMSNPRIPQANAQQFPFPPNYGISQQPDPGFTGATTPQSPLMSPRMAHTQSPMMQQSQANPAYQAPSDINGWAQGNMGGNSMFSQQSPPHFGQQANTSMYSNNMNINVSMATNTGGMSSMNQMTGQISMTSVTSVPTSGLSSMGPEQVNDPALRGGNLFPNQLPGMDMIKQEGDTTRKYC

[9] = StAR promoter reporter inhibitors, counter-screen for LRH-1 inverse agonist project, cell-based, luminescence, high throughput (AID 651611; in the data active = inhibition above about 28%); settings: StAR promoter luciferase reporter counterscreen, at 3.6 µM, hits give high values
[10] = VP16 transactivation reporter inhibitors, counter-screen for LRH-1 inverse agonist project, cell-based, luminescence, high throughput (AID 651615; in the data active = inhibition above about 33%); settings: Gal4-VP16 luciferase reporter cells, at 3.6 µM, hits give high values

SMILES | inhibition [1] | inhibition [2] | inhibition [3] | inhibition [4] | inhibition [5] | inhibition [6] | inhibition [7] | inhibition [8] | inhibition [9] | inhibition [10]
C[C@H]1O[C@@H](O[C@H]2[C@@H](O)C[C@H](O[C@H]3[C@@H](O)C[C@H](O[C@H]4CC[C@@]5(C)[C@H](CC[C@@H]6[C@@H]5C[C@@H](O)[C@]5(C)[C@@H](C7=CC(=O)OC7)CC[C@]65O)C4)O[C@@H]3C)O[C@@H]2C)C[C@H](O)[C@@H]1O | 96.8% (active) | 88.6% (active) | 80.6% (active) | 87.5% (active) | 110% (active) | 97.7% (active) | 70.2% (active) | 55.2% (active) | – | –
CN(C)C(=O)c1cccc(-c2cnc3sc(NCc4ccc5c(c4)OCO5)nn23)c1 | 53.2% (active) | 35.7% (active) | 51.8% (active) | 33.7% (active) | – | – | 8.86% | 62.2% (active) | – | –
CC1CCCCN1c1ncnc(N)c1[N+](=O)[O-] (stereo unspecified) | 61.7% (active) | 35.2% (active) | 50.6% (active) | 36.8% (active) | – | – | 4.43% | 44.8% | – | –
CCCC(=O)Nc1ccc(C(=O)N/N=C/c2ccc([N+](=O)[O-])o2)cc1 | 88.8% (active) | 69.5% (active) | 74.8% (active) | 66.5% (active) | 102% (active) | 95.1% (active) | 23.3% | 53.8% (active) | 86.9% (active) | 80.5% (active)
CC1=C(C(=O)OCc2ccc3c(c2)OCO3)C(c2cccc([N+](=O)[O-])c2)NC(=O)N1 (stereo unspecified) | 64.6% (active) | 42.2% (active) | 65.7% (active) | 37.3% (active) | – | – | -0.72% | 51.9% (active) | – | –
Brc1cccc(CSc2nnc(-c3ccncc3)o2)c1 | 45.8% (active) | 35.2% (active) | 44.4% | 26.9% (active) | – | – | 0.08% | 27.6% | – | –
C(=N\Nc1ccc2ccccc2n1)/c1ccc2c(c1)OCCO2 | 34.6% | 24.2% | -49.9% | -11.3% | – | – | 44.3% (active) | 83.2% (active) | – | –
COc1ccc(-n2c(C)c(C(C)=O)c3cc(O)ccc32)cc1 | 76.1% (active) | 55.6% (active) | 64.1% (active) | 56.6% (active) | – | – | -5.76% | 54% (active) | – | –
Clc1ccc(-n2ncc3c(N4CCCCCC4)ncnc32)cc1 | 77% (active) | 69.2% (active) | 52.9% (active) | 54.3% (active) | 24.8% | 65.8% (active) | 57.4% (active) | 84.6% (active) | 71% (active) | 43% (active)
O=C(Nc1ccc2c(c1)OCCO2)C(c1ccnc2ccccc12)N1CCN(c2ccc(C(F)(F)F)cn2)CC1 (stereo unspecified) | 24.6% | 18.1% | 11.8% | 30.7% (active) | – | – | -0.8% | 57.8% (active) | – | –
O[C@@H]1[C@@H](O)C=C2CCN3Cc4cc5c(cc4[C@H]1C23)OCO5 (stereo partly specified) | 84.3% (active) | 77.5% (active) | 48.1% (active) | 76.7% (active) | 105% (active) | 93.4% (active) | 15.7% | -13.8% | – | –
COc1ccc(/C=C2\SC(=S)N(CCCC(=O)N3CCCCC3CCO)C2=O)cc1 (stereo unspecified) | 20.9% | 17.1% | 4.91% | 13.6% | – | – | 61% (active) | 65.9% (active) | – | –
Cc1cc2sc3ccc(C#CC4(O)CCCCC4)cc3c(=O)c2cc1C | 95.4% (active) | 93.6% (active) | 90.4% (active) | 89.7% (active) | 91.2% (active) | 92.6% (active) | 94.2% (active) | 98.3% (active) | 91.2% (active) | 88.9% (active)
COc1ccccc1-c1cc2nc(-c3ccccc3)cc(N3CCN(C(=O)c4ccco4)CC3)n2n1 | 30.4% | 48.6% (active) | 17.6% | 25.1% | – | – | 62.7% (active) | 60.3% (active) | – | –
CCOc1ccc(/C=C2\SC(=S)N(CCCC(=O)NCCCN3CCOCC3)C2=O)cc1 | 29.9% | 10.6% | 22.1% | 7.63% | – | – | 59.8% (active) | 90% (active) | – | –
CC1CCN(C2=NC(=O)/C(=C/c3ccccc3F)S2)CC1 | 38.5% | -5.24% | -2.11% | -40.4% | – | – | -74.3% | 15.4% | – | –
COc1ccc(-c2cn[nH]c2-c2ccc(OC)cc2O)cc1 | 54.6% (active) | 26.5% | 46.3% | 29.9% (active) | – | – | 2.11% | 25.8% | – | –
CC1(Cc2cccc(F)c2)C(=O)Nc2ccc(-c3cccnc3)cc21 (stereo unspecified) | 66.8% (active) | 49.2% (active) | 65% (active) | 49% (active) | – | – | 8.45% | 56% (active) | – | –
C=C1C(=O)O[C@H]2C[C@H]1[C@@H](OC(C)=O)C/C(C)=C/CC/C(C)=C\CC[C@]2(C)O | 43.6% (active) | 57.6% (active) | 37% | 49.1% (active) | – | – | 34.3% | 28.4% | – | –
COc1cc([C@@H]2c3cc4c(cc3[C@@H](O[C@@H]3O[C@@H]5CO[C@@H](C)O[C@H]5[C@H](O)[C@H]3O)[C@H]3COC(=O)[C@H]23)OCO4)cc(OC)c1O | 64.4% (active) | 8.66% | 62.5% (active) | 6.22% | 69.3% (active) | 44.6% (active) | – | – | – | –

Source: PubChem BioAssay
